Each molecule was assayed on UCD52 (cells of a triple-negative basal-like breast cancer xenograft) (assay: cell viability of combination (% of vehicle); higher = less cytotoxic). Conditions: 1 µM; 72 h; partner dose: 10 nM.
Method: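 PDX cells were treated for 72 h with each drug at 1 µM plus afatinib (10 nM; 1 µM for WHIM30). Luciferase viability is expressed as percent of vehicle.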

| SMILES | cell viability of combination |
| --- | --- |
| Cc1cc(C(C#N)c2ccc(Cl)cc2)c(Cl)cc1NC(=O)c1cc(I)cc(I)c1[O-].[Na+] (stereo not given) [Closantel Sodium] + CN(C)C/C=C/C(=O)Nc1cc2c(Nc3ccc(F)c(Cl)c3)ncnc2cc1O[C@H]1CCOC1 [Afatinib] | 72.7 |
| CCCCCCCCCCCCCCCC[N+](C)(C)C.[Br-] [Cetrimonium Bromide (CTAB)] + CN(C)C/C=C/C(=O)Nc1cc2c(Nc3ccc(F)c(Cl)c3)ncnc2cc1O[C@H]1CCOC1 [Afatinib] | 66.1 |
| CCCCCCCCCCCCCCCC[n+]1ccccc1.[Cl-] [Cetylpyridinium Chloride] + CN(C)C/C=C/C(=O)Nc1cc2c(Nc3ccc(F)c(Cl)c3)ncnc2cc1O[C@H]1CCOC1 [Afatinib] | 55.3 |
| CCCCCCCCCCCC[N+](C)(C)CCOc1ccccc1.[Br-] [Domiphen Bromide] + CN(C)C/C=C/C(=O)Nc1cc2c(Nc3ccc(F)c(Cl)c3)ncnc2cc1O[C@H]1CCOC1 [Afatinib] | 65.3 |
| Cc1cc(C(C#N)c2ccc(Cl)cc2)c(Cl)cc1NC(=O)c1cc(I)cc(I)c1O (stereo not given) [Closantel] + CN(C)C/C=C/C(=O)Nc1cc2c(Nc3ccc(F)c(Cl)c3)ncnc2cc1O[C@H]1CCOC1 [Afatinib] | 75.8 |

From the supplement of paper PMC6992640
